HIF-2a block = HIF-2a inhibition; 786-0 RCC cells HIF-2a reporter, luciferase luminescence, overnight; inhibition, % at 18.8 µM; actives 0.72% (n = 360,000);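 active = inhibition of the luminescence signal of 40% or more relative to plate controls, in a single-dose primary screen at 18.75 µM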
TROY signal inh = TROY signaling inhibition. Q293 LMP1-TROYcd NF-kB luciferase reporter, 4 h. inhibition, % at 10 µM. actives 0.98% (n = 360,000). AID 1347056;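 active = compounds whose plate-normalised and pattern-corrected inhibition of the luciferase reporter signal at the single screening dose is 50% or more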
KKLEB cytotox = reduces viability of KKLEB cystic fibrosis airway cells. actives 0.36% (n = 360,000). activity change (cytotoxicity), % at 5 µM. KKLEB CF airway cells viability, ATPlite luminescence, overnight; stronger effect = lower value; cells stimulated with P. aeruginosa culture filtrate;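 active = corrected activity change at or below -50% at 5 µM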
Peg3 promoter = inhibitors of Peg3 promoter. HeLa PEG-Prom luciferase reporter, luminescence, overnight. inhibition, % at 20 µM. actives 1.7% (n = 360,000). AID 588405;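 active = inhibition of at least 50% at 20 µM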
CF NFkB block = inhibitors of cystic fibrosis induced NF-kB | KKLEB NF-kB-GFP reporter, PAF-induced, GFP fluorescence overnight | inhibition, % at 5 µM | actives 0.86% (n = 360,000);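 active = at least 50% inhibition at 5 µM, scaled per plate between neutral and stimulator controls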;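 note: PAF is a Pseudomonas aeruginosa culture filtrate used as stimulus; plate controls were PAF-stimulated DMSO wells for no effect and unstimulated DMSO wells for full effect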
TWEAK Fn14 block = blocks TWEAK-Fn14 interaction in a reporter cell assay; TWEAK-stimulated Fn14 reporter cells, luciferase luminescence, 8 h; actives 2% (n = 360,000); AID 1159606; inhibition, % at 10 µM; in the data active = inhibition above about 50%
CF NFkB conf = confirmation of cystic fibrosis induced NF-kB inhibitors; shares compounds with CF NFkB block; KKLEB CF airway cells, PAF-induced NF-kB-GFP fluorescence, overnight; inhibition, % at 5 µM; actives 64% (n = 1,300); in the data active = inhibition above about 40%;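 note: stimulus PAF is a Pseudomonas aeruginosa filtrate and not platelet activating factor; plate controls were DMSO wells with stimulus for no effect and unstimulated DMSO wells for full effect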
Numbers without * were called inactive. Shown are actives, neighbours in structure and some others; about 4% of the full set was active somewhere.

Results for CC(=O)c1sc(NC(=O)CCS(=O)(=O)c2ccc(C)cc2)nc1C ?
HIF-2a block: 13; TROY signal inh: -15; KKLEB cytotox: -15; Peg3 promoter: 10; CF NFkB block: 56*; TWEAK Fn14 block: 3; CF NFkB conf: 38

Results for CCc1nn(C)c2c(=O)c(=O)c2n(C)[nH]1 ?
HIF-2a block: 20; TROY signal inh: 5; KKLEB cytotox: 0; Peg3 promoter: 0; CF NFkB block: 21; TWEAK Fn14 block: 9

What do the screens show for `CC1CN(S(=O)(=O)c2ccc(C(=O)Nc3nncs3)cc2)CC(C)O1` (configuration not stated)?
HIF-2a block: 0; TROY signal inh: 1; KKLEB cytotox: 2; Peg3 promoter: -2; CF NFkB block: 1; TWEAK Fn14 block: 2

What do the screens show for `Clc1ccccc1-c1ccc2nccn2c1`?
HIF-2a block: -19; TROY signal inh: -5; KKLEB cytotox: -22; Peg3 promoter: -12; CF NFkB block: 30; TWEAK Fn14 block: -3

How did Cc1sc2ncnc(Nc3ccc(O)cc3)c2c1C do in these assays?
HIF-2a block: -17; TROY signal inh: -7; KKLEB cytotox: 3; Peg3 promoter: -10; CF NFkB block: 10; TWEAK Fn14 block: -6

How did COc1ccc(-n2c(C)cc3cc(OC(C)=O)ccc32)cc1 do in these assays?
HIF-2a block: -76; TROY signal inh: -12; KKLEB cytotox: -11; Peg3 promoter: -138; CF NFkB block: 57*; TWEAK Fn14 block: 28; CF NFkB conf: 58*

Results for CCOC(=O)c1[nH]c(C)c(C(=O)N2CCc3ccccc32)c1C ?
HIF-2a block: 12; KKLEB cytotox: -36; Peg3 promoter: -35; CF NFkB block: 54*; TWEAK Fn14 block: 47; CF NFkB conf: 57*

Results for Oc1cc(NCCN2CCOCC2)cc2cccnc12 ?
HIF-2a block: 5; TROY signal inh: -30; KKLEB cytotox: -11; Peg3 promoter: 20; CF NFkB block: 16; TWEAK Fn14 block: 9

What do the screens show for `Cc1cccc(NC(=O)c2cc(-c3ccc(C)s3)nc3ccccc23)n1`?
HIF-2a block: -62; TROY signal inh: 8; KKLEB cytotox: -7; Peg3 promoter: 46; CF NFkB block: 74*; TWEAK Fn14 block: 21; CF NFkB conf: 76*

Results for CN(Cc1ccc(Cl)c(Cl)c1)C(C(=O)NCc1ccccc1)c1ccc(C(F)(F)F)cc1 (configuration not stated) ?
HIF-2a block: -49

What do the screens show for `CCC(CO)Oc1cc(NCc2ccccc2C(F)(F)F)c2ncn(C(C)C)c2c1` (configuration not stated)?
HIF-2a block: 22; TROY signal inh: -1; KKLEB cytotox: -17; Peg3 promoter: 39; CF NFkB block: 61*; TWEAK Fn14 block: 10; CF NFkB conf: 11

How did Cc1ccccc1Cn1ccc(NC(=O)c2nn(C)cc2[N+](=O)[O-])n1 do in these assays?
HIF-2a block: 2; TROY signal inh: 78*; KKLEB cytotox: -9; Peg3 promoter: -62; CF NFkB block: 60*; TWEAK Fn14 block: 87*; CF NFkB conf: -78

How did CN(c1cc(Cl)c2c(c1)OCO2)c1cc2c(c3c1ccn3C)C1CCC2C1 (configuration not stated) do in these assays?
HIF-2a block: 1; TROY signal inh: -13; KKLEB cytotox: -12; Peg3 promoter: -5; CF NFkB block: 34; TWEAK Fn14 block: 9

Results for CSc1cccc(NC(=O)CSc2ccc(C)cc2)c1 ?
HIF-2a block: -120; TROY signal inh: -52; KKLEB cytotox: -2; Peg3 promoter: -73; CF NFkB block: 1; TWEAK Fn14 block: -22

What do the screens show for `COC(=O)N1CCCCC1c1cc(C(=O)Nc2ccccc2Cl)no1` (configuration not stated)?
HIF-2a block: -33; TROY signal inh: -25; KKLEB cytotox: 9; Peg3 promoter: 0; CF NFkB block: -15; TWEAK Fn14 block: -13

How did Cc1cccc(C(=O)NC2CCN(C(=O)Nc3ccc(F)cc3)CC2)c1 do in these assays?
HIF-2a block: 2; TROY signal inh: 0; KKLEB cytotox: -3; Peg3 promoter: -1; CF NFkB block: -5; TWEAK Fn14 block: 6

Results for C[C@H]1CCC[C@]2(C)C[C@H]3OC(=O)C(CN4CCCCCC4)[C@H]3C=C12 (some centres not stated) ?
HIF-2a block: -5; TROY signal inh: -2; KKLEB cytotox: -22; Peg3 promoter: 6; CF NFkB block: 74*; TWEAK Fn14 block: 73*; CF NFkB conf: 40

How did Cc1ccc(C(=O)COC(=O)c2cc(Cl)ccc2O)cc1[N+](=O)[O-] do in these assays?
HIF-2a block: 13; TROY signal inh: 1; KKLEB cytotox: -14; Peg3 promoter: 5; CF NFkB block: 52*; TWEAK Fn14 block: 31; CF NFkB conf: 47*

How did CCn1c(Oc2ccccc2F)nc2c1c(=O)n(C)c(=O)n2C do in these assays?
HIF-2a block: 21; TROY signal inh: 30; KKLEB cytotox: -4; Peg3 promoter: -2; CF NFkB block: 56*; TWEAK Fn14 block: 73*; CF NFkB conf: 83*

Results for Cc1ccc(C(=O)Nc2cccc(C(F)(F)F)c2)cc1NC(=O)c1cnnc2ccccc12 ?
HIF-2a block: 2; TROY signal inh: -4; KKLEB cytotox: -25; Peg3 promoter: 17; CF NFkB block: 53*; TWEAK Fn14 block: -38; CF NFkB conf: 52*

Results for CC(=O)Nc1ccc(-c2csc(N/N=C\c3ccncc3)n2)cc1 ?
HIF-2a block: -90; TROY signal inh: -44; KKLEB cytotox: 4; Peg3 promoter: -22; CF NFkB block: -29; TWEAK Fn14 block: -13

Results for CCOc1ccc2nc(SCC(=O)c3ccc(O)cc3O)sc2c1 ?
HIF-2a block: -63; TROY signal inh: 1; KKLEB cytotox: 0; Peg3 promoter: -72; CF NFkB block: 58*; TWEAK Fn14 block: 1; CF NFkB conf: 45*

Results for Cc1cc(C)n(-c2nc(NCC(C)O)c3c4c(sc3n2)COC(C)(C)C4)n1 (configuration not stated) ?
HIF-2a block: -57; TROY signal inh: 15; KKLEB cytotox: -6; Peg3 promoter: -22; CF NFkB block: -4; TWEAK Fn14 block: -20
